Laboratory results published in PubChem BioAssay AID686979 (National Center for Advancing Translational Sciences (NCATS), 2013).
Among all 420,000 compounds or so, about 50,000 (12%) were called active. Inconclusive results (about 26%) are left out. The sample as a whole holds a higher share of actives than the screen did. A number with no mark means an inactive call. Calls come from the whole dose curve; as a rule, active = well fitted inhibition curve with a large enough effect; inconclusive = small, poorly fitted or top-dose-only effect; inactive = flat fitted curve, though single readings scatter.

Experiment: qHTS for Inhibitors of human tyrosyl-DNA phosphodiesterase 1 (TDP1): qHTS in cells in presence of CPT; note: nearly all actives have a fitted effect of over 55% in size
Conditions: chicken DT40 Tdp1-/-;hTDP1 cells + 20 nM CPT, ATP luminescence, 48 h; series mostly up to 46.2 µM; activity change, negative = growth inhibition: at the top concentration
Method in brief: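 Cell growth measured by CellTiter-Glo luminescence after a minimum 48 h, 37 C compound exposure with 20 nM CPT in Tdp1-knockout DT40 cells stably expressing hTDP1, seeded 400/well; qHTS titration format.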
% is set by controls: 0 for no effect and ±100 for the full control effect; potency is the fitted concentration of half-maximal effect.

| Compound | activity change, negative = growth inhibition [%] | Potency |
| --- | --- | --- |
| O=C(OCCOCn1cc(Br)c(=O)[nH]c1=O)c1ccccc1 | -4.36 | – |
| O=C(Oc1ccc(Br)cc1)c1cccnc1 | 22.8 | – |
| CSc1ccc(CCNC(=O)c2cnn(-c3ccccc3)c2-n2cccc2)cc1 | – | 18.4 µM (active) |
| CN(C)/C=C(/C(=O)c1ccccc1)S(=O)(=O)c1ccc(Cl)cc1 | 0.918 | – |
| CN(C)CCSc1nc(N)c2c3c(sc2n1)COC(C)(C)C3 | -2.4 | – |
| CCCC(=O)C1CCN(Cc2ccccc2)CC1 | 24.3 | – |
| CCN(CC(=O)NCc1ccc(Cl)cc1)C(=O)CSc1ccccc1 | -16.6 | – |
| CC(Oc1ccccc1[N+](=O)[O-])C(=O)N/N=C/c1ccoc1 (stereo unspecified) | -10.4 | – |
| COc1ccc(-n2c(C)cc(C(=O)CSc3nnc(-c4cccs4)o3)c2C)cc1 | – | 16.4 µM (active) |
| COc1ccc(NC(=O)CN2C(=O)NC(C)(c3ccccc3)C2=O)cn1 (stereo unspecified) | -5.76 | – |
| Nc1ccccc1Sc1cc(Cl)nnc1Cl | 0.995 | – |
| C/C(N)=C(/C#N)C(=O)COC(=O)CNS(=O)(=O)c1ccc(C)cc1 | 7.08 | – |
| CCN(Cc1ccccc1)S(=O)(=O)c1cc(C(=O)O)ccc1OC | 2.08 | – |
| O=C(c1ccc(Oc2ccc(Cl)cc2)c([N+](=O)[O-])c1)N1CCCC1 | – | 13 µM (active) |
| COc1cc(/C=C2\SC(=O)NC2=O)ccc1OCc1ccc(Cl)nc1 | -1.3 | – |
| CC(=O)N1c2ccc(S(=O)(=O)N3CCC(C(=O)NC4CCCCC4C)CC3)cc2CC1C (stereo unspecified) | 5.58 | – |
| Cc1cc(C)c[n+](-c2nc3ccccc3nc2[N-]S(=O)(=O)c2cccs2)c1 | 5.23 | – |
| CSc1ncc(Sc2ccccc2)c(C(=O)O)n1 | -2.14 | – |
| O=C(COc1ccc(S(=O)(=O)N2CCOCC2)cc1Cl)N1CCOCC1 | 1.63 | – |
| COc1cccc(N2CC(NS(=O)(=O)c3cccs3)CC2=O)c1 (stereo unspecified) | 5.7 | – |
| CCC(C(=O)N1CCN(S(=O)(=O)c2sc(C(=O)O)c(C)c2C(=O)O)CC1)c1ccccc1 (stereo unspecified) | -4.51 | – |
| C[C@H](C(=O)CC(=O)OC(C)(C)C)[C@H](O)c1ccc(C(F)(F)F)cc1 | -20.8 | – |

| Compound | activity change, negative = growth inhibition [%] | Potency |
| --- | --- | --- |
| O=C(NCc1ccco1)c1ccc(CS(=O)(=O)Cc2ccc(F)cc2)o1 | -9.49 | – |
| COc1ccccc1-n1cnc2cc(C(=O)NCC3CCCO3)ccc21 (stereo unspecified) | -18 | – |
| COc1ccc2nc(N3CCN(C(=O)c4ccc([N+](=O)[O-])o4)CC3)sc2c1 | – | 14.6 µM (active) |
| COc1ccc(/C=C2/C(=O)N(c3ccccc3)N=C2C)c(OC)c1 | 3.05 | – |
| Cc1ccc(CN(CC(=O)NCC2CCCO2)S(=O)(=O)c2ccc(C)cc2)cc1 (stereo unspecified) | -0.912 | – |
| O=c1[nH]c2ccccc2n2c(-c3ccccc3)nnc12 | – | 20.6 µM (active) |
| COC(=O)c1ccccc1NS(=O)(=O)c1ccc2c(c1)CCCN2C(C)=O | -17 | – |
| O=S(=O)(Nc1cc(Cl)ccc1N1CCOCC1)c1ccccc1Cl | -20.2 | – |
| COc1ccc2[nH]cc(CCNc3cc(-c4ccccc4CN(C)C)ncn3)c2c1 | -26.4 | – |
| Cc1cccc(C)c1NC(=O)COC(=O)c1ccccc1O | -1.8 | – |
| CCC(=O)N1CCc2cc(S(=O)(=O)NC(Cc3ccccc3)C(=O)NCc3ccc(C)cc3)ccc21 (stereo unspecified) | -22.3 | – |
| CC(=O)c1ccccc1OCc1ccc(C(=O)c2ccccc2)cc1 | – | 16.4 µM (active) |
| CCOC(=O)c1cc(=O)c2ccc(OCc3ccccc3)cc2o1 | -0.489 | – |
| COc1ccc2c(c1)N(C)/C(=C1/SC(=S)N(NC(C)=O)C1=O)S2 | -12.3 | – |
| CC(Oc1cccc(Cl)c1)C(=O)NC1CC(C)(C)NC(C)(C)C1 (stereo unspecified) | 3.12 | – |
| Cc1oc(-c2ccccc2Cl)[n+]([O-])c1C | – | 14.6 µM (active) |
| Cc1cccc(NC(=O)CSc2nc3c(c(=O)[nH]2)CCC3)c1C | 4.77 | – |
| CCNC(=O)N1CCCC(C(=O)c2ccc(-c3ccccc3)cc2)C1 (stereo unspecified) | – | 20.6 µM (active) |
| Cc1cccc(CCNC(=O)Cn2ncc3c([nH]c4ccc(C)cc43)c2=O)c1 | 5.21 | – |
| Cc1cc(=O)oc2cc(OC(C)C(=O)NCCc3ccc(S(N)(=O)=O)cc3)ccc12 (stereo unspecified) | -6.95 | – |
| CC1=CC2=NC(=O)/C(=C/c3coc4ccccc4c3=O)C(=N)N2O1 | 7.64 | – |
| Cc1ccc(/C=N/NC(=O)Cn2ccc(C(F)(F)F)n2)o1 | 11.8 | – |

| Compound | activity change, negative = growth inhibition [%] | Potency |
| --- | --- | --- |
| COc1ccc(NC(=O)C2(C)Cc3c(-c4ccc(C(N)=O)cc4)ccnc3O2)cc1 (stereo unspecified) | -10 | – |
| CCN(CC)c1ccc(/C=N/Nc2nc(C)cc(C)n2)c(O)c1 | – | 4.11 µM (active) |
| O=C(COC(=O)Cn1[nH]c(=O)c2ccccc2c1=O)Nc1ncc(Cl)cc1Cl | -1.54 | – |
| CC(C)CN1C(=O)CN(S(C)(=O)=O)CC1(C)C(=O)NCc1ccccc1 (stereo unspecified) | -2.61 | – |
| CN(C(=O)c1cccc(OC2CCN(S(=O)(=O)N(C)C)CC2)c1)C1CCOC1 (stereo unspecified) | – | inactive |
| COc1ccc(-n2nc(C(=O)NCC(=O)N3CCCCCC3)c3ccccc3c2=O)cc1Cl | – | 18.4 µM (active) |
| CC(C)(C)c1ccc(/C=C2\SC(=O)N=C2N)cc1 | -3.83 | – |
| c1ccc(CSCCc2ccncc2)cc1 | -26.6 | – |
| O=c1ccc2c(-c3ccccc3S(=O)(=O)O)c3ccc(O)c(O)c3oc-2c1O | – | 16.4 µM (active) |
| Cc1ccc(C23CC4CC(CC(C(=O)NCC(=O)O)(C4)C2)C3)cc1 | -0.354 | – |
| Cc1ccccc1NC(=O)Cn1cc(C(=O)C2CC2)c2ccccc21 | -24.4 | – |
| Cc1c(C(=O)N(C)C)sc2c1c(=O)n(-c1ccc(F)cc1)c(=O)n2CC(=O)N(C)c1ccccc1 | – | inactive |
| COc1ccccc1CSc1nc2ccccc2[nH]1 | -20.9 | – |
| CCCCN1C(=O)/C(=C(/C#N)C(N)=O)c2ccccc21 | -25.4 | – |
| COc1ccc(-c2nn(-c3ccccc3)cc2/C=C\C(=O)Nc2ccc(C(=O)O)cc2)cc1 | – | 23.1 µM (active) |
| Cc1ccc2c(=O)cc(C(=O)Nc3sc4c(c3C(=O)NCc3cccnc3)CCCC4)oc2c1 | 3 | – |
| COCCN(C(=O)C(C)N1C(=O)c2ccccc2C1=O)c1c(N)n(CC(C)C)c(=O)[nH]c1=O (stereo unspecified) | -29.5 | – |
| COc1ccccc1NC(=O)CSC1=Nc2ccccc2C2=NC(CC(=O)NCc3cccs3)C(=O)N12 (stereo unspecified) | – | 20.6 µM (active) |
| O=C(O)CN1c2cccc3cccc(c23)S1(=O)=O | 8.65 | – |
| O=C1C(=O)N(CCCO)C(c2ccccc2)/C1=C(\O)c1ccc(Br)cc1 (stereo unspecified) | -18.7 | – |
| O=C(NC1CCCC1)C(c1c(F)cccc1Cl)N(C(=O)c1csnn1)C1CC1 (stereo unspecified) | -3.21 | – |
| CCN(CC(=O)Nc1ccc2c(c1)OCCO2)Cc1cc(=O)oc2cc(C)c(C)cc12 | -11.4 | – |

| Compound | activity change, negative = growth inhibition [%] | Potency |
| --- | --- | --- |
| O=C(Nc1ccc(NC(=O)c2ccc3c(c2)OCO3)cc1)c1cccc(Cl)c1 | 12 | – |
| COc1ccc(C2NC(=S)NC3=C2CCc2ccccc23)cc1OC (stereo unspecified) | -8.49 | – |
| CC1CCCN(Cc2nc3c(c(=O)n(C)c(=O)n3C)n2CC(=O)c2ccccc2)C1 (stereo unspecified) | – | 23.1 µM (active) |
| CC(C)NC(=O)NC(=O)CSc1nnc(-c2ccccc2F)n1N | -22.8 | – |
| Cc1nc(C(F)(F)F)ccc1C(=O)N1CCC1(C)C(=O)NS(=O)(=O)c1ccccc1Cl (stereo unspecified) | -5.55 | – |
| COC(=O)c1ccc2ccccc2c1OC1OC(CO)C(O)C(O)C1NC(C)=O (stereo unspecified) | -14.5 | – |
| CN(C)Cc1c(O)ccc2occ(C(O)c3ccccc3)c12 (stereo unspecified) | 0.876 | – |
| COc1cc(NS(=O)(=O)c2ccc(NC(=O)c3ccc([N+](=O)[O-])cc3)cc2)ncn1 | -12.7 | – |
| CCCc1cc(=O)[nH]c(SCC(=O)Nc2ccc(S(=O)(=O)N3CCCC3)cc2)n1 | 8.44 | – |
| CC1O[C@@H](OC2C(O)C(C)O[C@H](OC(=O)[C@]34CCC(C)(C)C[C@H]3C3=CCC5[C@@]6(C)CC(O)C(O[C@@H]7OC(CO)C(O)[C@@H](O)[C@@H]7O)[C@@](C)(C(=O)O)C6CC[C@@]5(C)[C@]3(CO)CC4)C2O[C@H]2OC(C)[C@@H](O[C@@H]3OCC(O[C@@H]4OC(CO)C(O)[C@H](O)C4O)[C@@H](O)[C@@H]3O)[C@H](O)C2O)C(O)C(O)C1O (stereo partly specified) | 11.8 | – |
| CCN(C(=O)CN1CCN(Cc2ccccc2)CC1)c1c(N)n(Cc2ccccc2)c(=O)[nH]c1=O | – | 11.6 µM (active) |
| CC(C)CCN(C(=O)c1csnn1)C(C(=O)NC1CCCC1)c1ccccc1 (stereo unspecified) | -9.08 | – |
| O=C(NCc1ccco1)c1cccn2c(=O)c3c4c(sc3nc12)CCCC4 | – | 9.2 µM (active) |
| CCCCCn1c(=O)[nH]c2cc(C(=O)Nc3cc(C)cc(C)c3)ccc2c1=O | – | 4.11 µM (active) |
| CCc1ccc(CN(C)C(C)C(=O)Nc2ccc(S(=O)(=O)N3CCCC3)cc2)cc1 (stereo unspecified) | – | 18.4 µM (active) |
| CC(=O)c1ccc(S(=O)(=O)N2CCC3(CC2)OCCO3)cc1 | -1.56 | – |
| CCN(CC(=O)Nc1c(F)cccc1F)C(=O)c1ccc(-c2ccc(C(C)=O)cc2)o1 | -25.2 | – |
| CC(C(=O)c1ccc(-c2ccccc2)cc1)[n+]1cccc(Br)c1 (stereo unspecified) | -16.3 | – |
| COc1ccc(/C=C(\NC(=O)c2ccc(OCC(C)C)cc2)C(=O)OCc2ccco2)cc1 | – | 20.6 µM (active) |
| Cc1cc(C)c(C2C3=C(Nc4c2c(C)nn4-c2ccccn2)c2ccccc2C3=O)c(C)c1 (stereo unspecified) | – | 13 µM (active) |
| CS(=O)(=O)N(CC(=O)N1CCc2ccccc2C1)c1ccc(Br)cc1 | 1.53 | – |
| CN=C1SC(CC(=O)Nc2ccc(C(=O)O)cc2)C(=O)N1C (stereo unspecified) | -17.1 | – |

| Compound | activity change, negative = growth inhibition [%] | Potency |
| --- | --- | --- |
| Cc1cc(C)cc(NC(=O)CCS(=O)(=O)c2cc3c4c(c2)CCN4C(=O)CC3)c1 | -13 | – |
| O=C(Nc1ccc(Br)cn1)c1ccc([N+](=O)[O-])cc1Cl | -29.8 | – |
| O=C(CN1C(=O)NC2(CCCCCC2)C1=O)NCc1ccc(F)cc1 | 14 | – |
| O=C(/C=C/c1ccccc1)Nc1nnc(SCC(=O)c2ccc3ccccc3c2)s1 | -27.6 | – |
| Cc1occc1C(=O)Nc1nnc(-c2ccncc2)s1 | 10.3 | – |
| COc1ccc(CCNC(=O)C(=O)NCC2OCCN2S(=O)(=O)c2cccs2)cc1OC (stereo unspecified) | -2.17 | – |
| CCN(CC)CCNC(=O)c1ccc(NC(=O)c2cc(-c3ccncc3)nc3ccccc23)cc1 | – | 14.6 µM (active) |
| O=C(NNC(=O)C1CCN(c2ncccn2)CC1)c1ccccc1 | -3.34 | – |
| Cc1cc(NC(=O)Nc2c[nH]c(=O)[nH]c2=O)ccc1Br | -16.6 | – |
| O=c1[nH]cnc2c1c(-c1ccccc1)cn2-c1ccc(F)cc1 | -11.8 | – |
| Cc1ccc(Cc2nnc(SCC(=O)Nc3ccccc3C)[nH]c2=O)cc1 | -17.9 | – |
| Cc1sc2ncn(CC(=O)NCCCC(=O)NCc3ccc(F)cc3)c(=O)c2c1C | 1.23 | – |
| CC1CN/C(=C\C(=O)c2ccc(Br)cc2)C(=O)N1 (stereo unspecified) | -28 | – |
| Cc1cc(NCc2cccnc2)no1 | -0.255 | – |
| Cc1c(NC(=O)c2c([N+](=O)[O-])cnn2C)c(=O)n(-c2ccccc2)n1C | -1.75 | – |
| COC(=O)c1cc(OCC(=O)NC2CCCc3ccccc32)cc(C(=O)OC)c1 (stereo unspecified) | 2.26 | – |
| COc1ccc(/C=C(/CC(=O)Nc2ccc(C)cc2)c2nc3ccccc3s2)cc1 | 12.5 | – |
| COc1cc2nc(C#Cc3nc4cc(OC)c(OC)cc4[nH]3)[nH]c2cc1OC | 6.18 | – |
